# Assay outcomes from PubChem.
# A selection: hits, their analogues and other compounds. The true share with any hit is near 1.5%.
# LANA DNA inh: inhibitors of KSHV C-LANA binding to DNA, primary screen, biochemical, fluorescence polarization, FAM-LBS DNA, MBP-C-LANA, single point. hit rate 0.078% among 340,000. inhibition, % at 9 µM;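 active = highest replicate inhibition at or above 60% at 9 µM, even if other replicates fall short; inactive = all replicates below 60% inhibition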;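 note: 0% = neutral control wells and 100% = 4 µM acridine orange control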
# E coli Lon inh: inhibitors of E. coli Lon protease, primary screen, biochemical, fluorescence polarization | hit rate 0.42% among 360,000 | inhibition, % at 7.94 µM | purified E. coli Lon protease; in the data active = inhibition above about 13%, passing the limit was not always enough;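 note: 0% = enzyme with probe and DMSO and 100% = no enzyme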
# EBV gp42 inh: Epstein-Barr virus gp42 inhibitors, primary screen, biochemical, uHTS, fluorescence polarization | hit rate 0.42% among 220,000 | Fluorescence polarization binding assay, mP read-out | Glycoprotein 42 (Epstein-Barr virus (strain AG876)), Q1HVG2 | inhibition, % (tested at 21.74 µM); in the data active = inhibition above about 50%
# Target sequence (Q1HVG2 whole entry, looked up): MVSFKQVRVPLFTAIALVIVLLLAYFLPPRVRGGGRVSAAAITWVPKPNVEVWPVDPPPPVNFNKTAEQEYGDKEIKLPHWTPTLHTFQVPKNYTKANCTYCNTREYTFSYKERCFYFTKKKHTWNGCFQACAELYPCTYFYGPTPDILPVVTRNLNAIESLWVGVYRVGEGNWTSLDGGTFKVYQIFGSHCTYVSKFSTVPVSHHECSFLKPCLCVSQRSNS
# Keap1-Nrf2 PPI: Keap1-Nrf2 protein-protein interaction inhibitors, primary screen, biochemical, fluorescence polarization, single point | Keap1 Kelch-Nrf2 peptide fluorescence polarization, 1536-well | inhibition, % at 9.4 µM | hit rate 0.15% among 340,000 | AID 504523, 2011; in the data active = inhibition above about 12%;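 note: human Keap1 Kelch domain with fluorescein labeled Nrf2 9mer peptide probe; 0% = neutral control wells and 100% = peptide positive control; higher means more block of Keap1 binding to Nrf2 peptide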
# GLD-1 RNA inh: GLD-1/TGE RNA complex disruptors, primary screen, biochemical, fluorescence polarization | Female germline-specific tumor suppressor gld-1 (Caenorhabditis elegans), Q17339 | purified GLD-1 + fluorescein TGE RNA | inhibition, % at 5.96 µM | hit rate 0.44% among 320,000 | AID 2280, 2010;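 active = percent inhibition above a per-plate cutoff, the plate mean of test compounds plus 3 SD, cut at about 30% in these data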;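 note: 0% = DMSO wells with GLD-1 and probe and 100% = wells lacking GLD-1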
# LANA-H2A inh: blockers of LANA interaction with H2A/H2B – biochemical, FP readout, HTS, primary screen; Protein LANA1 (Human herpesvirus 8 type P (isolate GK18)), Q9QR71; cell-free LANA-H2A/H2B peptide, fluorescence polarization; inhibition, % (test concentration not listed); hit rate 0.6% among 320,000; AID 2629, 2010; in the data active = inhibition mostly above about 10%, no sharp cut-off; inactive = mostly below about 6.7%
# Numbers without * were called inactive; . = no result shown; + = active, no number.
SMILES,LANA DNA inh,E coli Lon inh,EBV gp42 inh,Keap1-Nrf2 PPI,GLD-1 RNA inh,LANA-H2A inh
CC1(OC(=O)c2cnc3ccccc3n2)C(=O)C=C2C=C(C3CC3)OC=C2C1=O (stereo unspecified),.,.,.,.,114*,11
Cc1ccc(-c2cc(-c3ccccc3)nc(N(C)N)n2)cc1,-1,-13,.,2,4,-5
CCOc1ccc(/C=C2\CCCc3c2nc2ccccc2c3C(=O)O)cc1OC,148*,178*,.,114*,150*,121*
Cc1ccc(S(=O)(=O)NC2CC2)cc1,0,-1,.,-1,-2,-3
O=C1c2ccccc2C(=O)N1CCCSc1nc2ccccc2o1,-2,-4,12,-5,1,15*
COc1ccc(C=O)c(-c2c(CCO)sc3ccccc23)c1,.,-3,.,.,.,.
O=C(CSc1nnc(CNC(=O)c2cccs2)o1)NCCc1ccccc1,0,-2,-14,3,0,36*
CCOC(=O)C1=C(CSc2nc(-c3ccccc3)ccc2C#N)OC(N)=C(C#N)C1c1cccnc1 (stereo unspecified),2,-82,-61,-5,-19,1
CC1N(C)c2cc(NC(=O)c3ccco3)ccc2C1(C)C (stereo unspecified),0,-12,0,-26,36*,-9
Cc1cccc(C)c1OC(=O)CSc1nnc(-c2ccccc2O)o1,0,-2,-23,-7,6,-2
O=C(NCc1ccco1)c1c2c(nc3ccccc13)CCC2,3,-8,62*,4,10,10
CC1CCN(C(=O)CSc2nc(N)c(NC(=O)c3ccccc3)c(=O)[nH]2)CC1,-3,8,.,-6,0,48*
CN1CCN2c3ccccc3CC(C#N)(C#N)C2C1 (stereo unspecified),.,-5,.,.,.,.
COc1ccccc1C(=O)NCC(=O)N(C)Cc1nc2ccccc2c(=O)[nH]1,.,-15,.,.,.,.
O=C1NC[C@H](CCCCN2C[C@H](Cc3ccc(O)cc3)N(CCC3CCCCC3)C(=O)C2=O)N(CCC2CCCCC2)C1=O,.,-2,.,.,.,.
CC(C)Cc1ccc(CN2CCCC(NC(=O)c3cccc(-n4cnnc4)c3)C2)cc1 (stereo unspecified),0,-1,.,-6,-1,53*
O=C(Nc1ccc(F)c(Cl)c1)C1CC(=O)N(Cc2ccccc2)C1 (stereo unspecified),-1,-1,.,0,3,0
Cc1cc2ccccn2c1C(=O)c1ccc(N/N=C/c2ccc(C(=O)O)cc2)c([N+](=O)[O-])c1,1,-12,65*,-4,.,.
COc1ccc(C2N3CC4(C)CN2CC(C)(C3)C4)cc1OC (stereo unspecified),1,0,-10,3,1,6.4*
Cc1ccc(OCCN(C)C(=O)c2cc(COc3ccc(F)cc3F)on2)cc1,3,-1,.,-2,2,173*
Cc1cc(C)c(-c2cc(C(=O)Nc3c(C)n(C)n(-c4ccccc4)c3=O)[nH]n2)c(O)c1,1,-2,5,0,5,1
O=C(CSC(=O)c1ccccc1)Nc1ccccc1F,2,1,.,-2,6,-4
CC1(C(=O)Nc2cnc3ccccc3c2)CCN1Cc1ccc(OC(F)(F)F)cc1 (stereo unspecified),.,0,.,.,.,.
NC(=O)/C(=C\c1ccco1)NC(=O)c1ccco1,.,-15,.,.,.,.
COc1cccc(N2CCN(C3CC(=O)N(c4ccc(F)c(Cl)c4)C3=O)CC2)c1 (stereo unspecified),-1,5,0,-8,-7,-29
CC1CCc2cccc3c2N1c1cc(C#N)c(C#N)cc1O3 (stereo unspecified),11,-10,116*,3,27,12
